PubChem BioAssay AID1159580 (chemical genetic matrix, 2015)
In all, about 5,500 compounds went through this assay and about 2,000 (36%) were called active. About 18% were inconclusive and are not listed. No stated cut-off is given here; in the data, active means normalized growth mostly below about 0.91 (no sharp cut-off); inconclusive means no clear call, values can overlap the other calls; inactive means mostly above about 0.92. The list shows a part of the results.

Test: chemical genetic growth profiling, strain panel (AID 1159580);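 further: tested at 20 µM; growth read once vehicle control cultures reached saturation at 30 °C; 1 = growth at the plate median or of vehicle wells; lower values mean less growth of the strain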
Conditions: growth OD

Measured: normalized growth

CCC1(CC)C(=O)C=CNC1=O
inactive: S. cerevisiae deletion strains, locus YJR066W, strain TOR1, active compounds read low 0.961 | S. cerevisiae deletion strains, locus YKL009W, strain mrt4, active compounds read low 1 | S. cerevisiae deletion strains, locus YKL068W, active compounds read low 1 | S. cerevisiae deletion strains, locus YKL085W, strain MDH1 (second series), active compounds read low 1 | S. cerevisiae deletion strains, locus YKL085W, strain MDH1, active compounds read low 1 | S. cerevisiae deletion strains, locus YKL160W, strain elf1, active compounds read low 0.992 | S. cerevisiae deletion strains, locus YKL190W, strain CNB1, active compounds read low 1 | S. cerevisiae deletion strains, locus YKR001C, strain vps1, active compounds read low 0.983 | S. cerevisiae deletion strains, locus YKR026C, strain gcn3, active compounds read low 0.97 | S. cerevisiae deletion strains, locus YKR091W, strain srl3, active compounds read low 1 | S. cerevisiae deletion strains, locus YLL001W, strain dnm1, active compounds read low 0.985 | S. cerevisiae deletion strains, locus YLL026W, active compounds read low 0.99 | S. cerevisiae deletion strains, locus YLL041C, strain sdh2, active compounds read low 0.985 | S. cerevisiae deletion strains, locus YLR027C, strain aat2, active compounds read low 0.996 | S. cerevisiae deletion strains, locus YLR039C, strain RIC1, active compounds read low 1.01 | S. cerevisiae deletion strains, locus YLR058C, strain SHM2, active compounds read low 1.01 | S. cerevisiae deletion strains, locus YLR102C, strain apc9, active compounds read low 1.01 | S. cerevisiae deletion strains, locus YLR113W, strain HOG1, active compounds read low 0.988 | S. cerevisiae deletion strains, locus YLR221C, strain rsa3, active compounds read low 1.01 | S. cerevisiae deletion strains, locus YLR258W, strain gsy2, active compounds read low 1.01 | S. cerevisiae deletion strains, locus YLR262C, strain YPT6 (second series), active compounds read low 1.02 | S. cerevisiae deletion strains, locus YLR262C, strain YPT6, active compounds read low 1.01 | S. cerevisiae deletion strains, locus YLR268W, strain sec22, active compounds read low 1.01 | S. cerevisiae deletion strains, locus YLR320W, strain mms22, active compounds read low 1.02 | S. cerevisiae deletion strains, locus YLR330W, strain CHS5, active compounds read low 1.01 | S. cerevisiae deletion strains, locus YLR342W, strain FKS1 (second series), active compounds read low 1.06 | S. cerevisiae deletion strains, locus YLR342W, strain FKS1, active compounds read low 1.01 | S. cerevisiae deletion strains, locus YLR357W, strain rsc2, active compounds read low 1 | S. cerevisiae deletion strains, locus YLR370C, strain arc18, active compounds read low 0.997 | S. cerevisiae deletion strains, locus YLR371W, strain rom2, active compounds read low 1.01 | S. cerevisiae deletion strains, locus YLR384C, strain iki3, active compounds read low 0.995 | S. cerevisiae deletion strains, locus YLR418C, strain cdc73, active compounds read low 1.02 | S. cerevisiae deletion strains, locus YML016C, strain PPZ1, active compounds read low 1 | S. cerevisiae deletion strains, locus YML032C, strain rad52, active compounds read low 0.997 | S. cerevisiae deletion strains, locus YML120C, strain ndi1, active compounds read low 0.994 | S. cerevisiae deletion strains, locus YML124C, strain tub3, active compounds read low 1.01 | S. cerevisiae deletion strains, locus YMR058W, strain fet3, active compounds read low 0.989 | S. cerevisiae deletion strains, locus YMR078C, strain ctf18, active compounds read low 1.01 | S. cerevisiae deletion strains, locus YMR125W, strain sto1, active compounds read low 0.973 | S. cerevisiae deletion strains, locus YMR129W, active compounds read low 0.991 | S. cerevisiae deletion strains, locus YMR205C, strain PFK2, active compounds read low 1.05 | S. cerevisiae deletion strains, locus YMR223W, strain ubp8, active compounds read low 1.02 | S. cerevisiae deletion strains, locus YMR231W, strain pep5, active compounds read low 0.998 | S. cerevisiae deletion strains, locus YMR263W, strain SAP30, active compounds read low 0.995 | S. cerevisiae deletion strains, locus YMR307W, strain GAS1, active compounds read low 1.01 | S. cerevisiae deletion strains, locus YNL067W, strain RPL9B, active compounds read low 0.981 | S. cerevisiae deletion strains, locus YNL071W, strain lat1, active compounds read low 0.994 | S. cerevisiae deletion strains, locus YNL128W, strain TEP1, active compounds read low 1.03 | S. cerevisiae deletion strains, locus YNL183C, strain NPR1, active compounds read low 0.958 | S. cerevisiae deletion strains, locus YNL209W, strain ssb2, active compounds read low 1 | S. cerevisiae deletion strains, locus YNL233W, strain BNI4, active compounds read low 0.978 | S. cerevisiae deletion strains, locus YNL248C, strain rpa49, active compounds read low 0.96 | S. cerevisiae deletion strains, locus YNL250W, strain rad50, active compounds read low 1.02 | S. cerevisiae deletion strains, locus YNL271C, strain bni1, active compounds read low 1.01 | S. cerevisiae deletion strains, locus YNL298W, strain CLA4, active compounds read low 1 | S. cerevisiae deletion strains, locus YNL307C, strain MCK1, active compounds read low 1.02 | S. cerevisiae deletion strains, locus YNL322C, strain KRE1 (second series), active compounds read low 0.992 | S. cerevisiae deletion strains, locus YNL322C, strain KRE1, active compounds read low 0.999 | S. cerevisiae deletion strains, locus YNR049C, strain mso1, active compounds read low 0.994 | S. cerevisiae deletion strains, locus YNR052C, strain pop2, active compounds read low 1.01 | S. cerevisiae deletion strains, locus YOL006C, strain TOP1, active compounds read low 0.966 | S. cerevisiae deletion strains, locus YOL012C, strain htz1 0.962 | S. cerevisiae deletion strains, locus YOL147C, strain pex11, active compounds read low 1.01 | S. cerevisiae deletion strains, locus YOR001W, strain rrp6, active compounds read low 0.971 | S. cerevisiae deletion strains, locus YOR061W, strain CKA2, active compounds read low 1.01 | S. cerevisiae deletion strains, locus YOR069W, strain VPS5, active compounds read low 1.01 | S. cerevisiae deletion strains, locus YOR070C, strain gyp1, active compounds read low 1 | S. cerevisiae deletion strains, locus YOR080W, strain dia2, active compounds read low 0.999 | S. cerevisiae deletion strains, locus YOR083W, strain WHI5, active compounds read low 0.984 | S. cerevisiae deletion strains, locus YOR106W, strain vam3, active compounds read low 1.01 | S. cerevisiae deletion strains, locus YOR136W, strain idh2, active compounds read low 0.994 | S. cerevisiae deletion strains, locus YOR144C, strain elg1, active compounds read low 1 | S. cerevisiae deletion strains, locus YOR184W, strain ser1, active compounds read low 1.02 | S. cerevisiae deletion strains, locus YOR231W, strain MKK1, active compounds read low 0.98 | S. cerevisiae deletion strains, locus YOR265W, strain rbl2, active compounds read low 0.996 | S. cerevisiae deletion strains, locus YOR270C, strain vph1, active compounds read low 0.994 | S. cerevisiae deletion strains, locus YOR290C, strain snf2, active compounds read low 0.965 | S. cerevisiae deletion strains, locus YOR316C, strain cot1, active compounds read low 1.01 | S. cerevisiae deletion strains, locus YPL051W, strain arl3, active compounds read low 0.985 | S. cerevisiae deletion strains, locus YPL078C, strain atp4, active compounds read low 0.968 | S. cerevisiae deletion strains, locus YPL106C, strain sse1, active compounds read low 1 | S. cerevisiae deletion strains, locus YPL240C, strain hsp82, active compounds read low 1.02 | S. cerevisiae deletion strains, locus YPL256C, strain CLN2, active compounds read low 1.01 | S. cerevisiae deletion strains, locus YPR119W, strain clb2, active compounds read low 1 | S. cerevisiae deletion strains, locus YPR141C, strain kar3, active compounds read low 1 | S. cerevisiae deletion strains, locus YPR163C, strain tif3, active compounds read low 1.01 | S. cerevisiae deletion strains, locus YPR167C, strain met16, active compounds read low 1.01 | S. cerevisiae deletion strains, strain wtn01, active compounds read low 1.02 | S. cerevisiae strains, strain wild type, active compounds read low 0.996
